The list is not random: actives were taken first. Their share in the collection is about 21%.
ClpP mod: qHTS Assay for Activators of ClpP; 340,000 tested, 1.9% active; ATP-dependent Clp protease proteolytic subunit (Bacillus subtilis (strain 168)), P80244; Potency, µM (doses to about 57.5 µM); purified B. subtilis ClpP, FRET peptide cleavage, 20 min; AID 651965, 2013; active means well fitted falling curve with a large enough effect; inconclusive means small, poorly fitted or top-dose-only effect; inactive means no such curve, though single readings can be large or run the other way; further: the source files actives as falling curves though it sought activators and does not explain the sign; nearly all actives have a fitted effect of over 65% in size
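Buffer: 100 mM Tris/HCl pH8, 100 mM KCl, 0.05% low protease BSA, 2.5% glycerol, 0.01% Tween-20. ClpP 10 microg/mL final; 20 min RT; delta FRET normalized to ADEP and DMSO controls.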
DRD3 agonist: qHTS of D3 Dopamine Receptor Agonist: qHTS; D(3) dopamine receptor (Homo sapiens), P35462; D3R DiscoveRx beta-arrestin cells, luminescence, 90 min; max activation, %; 410,000 tested, 0.58% active; AID 652048, 2013; in the data active means max activation above about 30%
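Cells at 1500/well, incubated overnight, then treated with pinned compounds (dopamine as control) for 90 min at 37 degrees C. DiscoveRx reagent added for 30 - 60 minutes at room temperature; luminescence read.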
D3 antag: qHTS of D3 Dopamine Receptor Antagonist: qHTS. D(3) dopamine receptor (Homo sapiens), P35462. D3R cells, DiscoveRx beta-arrestin luminescence, antagonist mode; hits give low values. max response, negative = inhibition, %. 360,000 tested, 2.5% active; in the data active means max response below about -50%; inconclusive means no clear call, values can overlap the other calls
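Cells expressing the human receptor were seeded at 1500 cells/well, incubated overnight at 37 degrees C in 5% CO2, then exposed to library compounds with dopamine controls for 90 minutes at 37 degrees C before luminescent detection.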
TDP1 cell noCPT: qHTS for Inhibitors of human tyrosyl-DNA phosphodiesterase 1 (TDP1): qHTS in cells in absence of CPT. 420,000 tested, 15% active. Potency, µM (top dose mostly 46.2 µM), usual class: inhibitors. DT40 Tdp1-/- hTDP1 cells, no CPT, ATP luminescence, 48 h; further: nearly all actives have a fitted effect of over 55% in size
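Chicken DT40 Tdp1-/- cells complemented with human TDP1, screened without camptothecin (DMSO vehicle only), 400 cells/well. Compounds pin-transferred, cells incubated at 37 °C for at least 48 hr. Growth read as ATP-dependent luminescence (CellTiter-Glo, 30 min at RT).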
IL-1B inflam inh: qHTS for Inhibitors of Inflammasome Signaling: IL-1-beta AlphaLISA Primary Screen | activity change, % at 57.5 µM | 360,000 tested, 4.7% active | THP-1 LPS/ATP IL-1B secretion, AlphaLISA, 16 h; hits give low values; in the data active means activity change below about -50%; inconclusive means mostly about -30% to -49%
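THP-1 cells pretreated 1 hr with compounds (up to 57.5 uM final), then stimulated with LPS (250 ng/mL final) plus ATP (1.25 mM final); secreted IL-1B measured by AlphaLISA after 16 hr, decreased signal indicating inhibition.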
TDP1 cell CPT: qHTS for Inhibitors of human tyrosyl-DNA phosphodiesterase 1 (TDP1): qHTS in cells in presence of CPT; Potency, µM (top dose mostly 46.2 µM), actives largely listed as inhibitors; 420,000 tested, 12% active; AID 686979, 2013; chicken DT40 Tdp1-/-;hTDP1 cells + 20 nM CPT, ATP luminescence, 48 h; further: nearly all actives have a fitted effect of over 55% in size
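Cell growth measured by CellTiter-Glo luminescence after a minimum 48 h, 37 C compound exposure with 20 nM CPT in Tdp1-knockout DT40 cells stably expressing hTDP1, seeded 400/well; qHTS titration format.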
Each line names hits and unclear results; the compound was inactive in the other large screens. Unless noted, the call rests on the fitted dose curve; in most records, active means well fitted inhibition curve with a large enough effect; inconclusive means small, poorly fitted or top-dose-only effect; inactive means flat fitted curve, though single readings scatter.

CCC(C)C(NC(=O)c1ccc(Cl)cc1)C(=O)Nc1cccnc1 (configuration not stated)	IL-1B inflam inh -85 (no result: ClpP mod)
CC(=O)Nc1ccc(CN2CCN(CCc3ccccc3)C(CCO)C2)cc1 (configuration not stated)	IL-1B inflam inh -79 (no result: ClpP mod)
O=C(O)c1cc(S(=O)(=O)N2CCCCC2)ccc1N1CCCC1	none
CCC(C)NCCOCCOc1ccc(F)cc1 (configuration not stated)	D3 antag -66, TDP1 cell CPT inconclusive
COc1ccc(CNC(=O)CN2C(=O)NC(C)(c3cccc(Br)c3)C2=O)cc1 (configuration not stated)	none
CCOc1ccccc1C(=O)Nc1cc(-c2ccc(C)cc2)no1	TDP1 cell noCPT inconclusive, TDP1 cell CPT inconclusive (no result: D3 antag, IL-1B inflam inh)
N#Cc1ccccc1OCC(=O)Nc1cccc(S(=O)(=O)N2CCCC2)c1	TDP1 cell noCPT inconclusive, TDP1 cell CPT 16µM
CCOC(=O)c1c(C)c(-c2ccccc2)n(CC(=O)Nc2cc(OC)cc(OC)c2)c1C	TDP1 cell noCPT inconclusive, TDP1 cell CPT inconclusive (no result: D3 antag, IL-1B inflam inh)
COc1cccc(Cn2c(=O)n(-c3ccccc3C)c(=O)c3c2c2cc(C)ccc2n3C)c1	TDP1 cell noCPT 13µM, TDP1 cell CPT 18µM (no result: D3 antag, IL-1B inflam inh)
CC1(c2nnc(-c3ccncc3)o2)CC(c2ccc(Cl)cc2)=NO1 (configuration not stated)	TDP1 cell noCPT 20.6µM, TDP1 cell CPT 20.6µM
O=C(CCNC(=O)c1ccc(Cl)cc1)NCC(c1ccco1)N1CCCCC1 (configuration not stated)	none (no result: ClpP mod)
O=c1c2ccccc2nc2n1CC/C2=C/N1CCN(c2cccc(C(F)(F)F)c2)CC1	D3 antag -91, TDP1 cell noCPT inconclusive, TDP1 cell CPT 18µM
CCCN(c1ccc(C(=O)OC)cc1)S(=O)(=O)c1ccccc1	none (no result: ClpP mod)
N=c1c2c(-c3ccccc3)c(-c3ccccc3)n(Cc3ccccc3)c2ncn1CCO	IL-1B inflam inh -107
COc1ccc(C)cc1S(=O)(=O)N(CC(=O)NCc1ccc(Cl)cc1)Cc1ccccc1	TDP1 cell noCPT inconclusive, IL-1B inflam inh -61, TDP1 cell CPT 21µM
O=c1[nH]c(/C(Cl)=C/c2cc(Cl)ccc2O)nc2cc(Cl)ccc12	TDP1 cell noCPT 13µM, IL-1B inflam inh -105, TDP1 cell CPT 13µM
CCc1nc2cc(C(=O)N(C)CC3COCCO3)cc(NC(=O)c3ccccc3OC)c2n1C (configuration not stated)	none (no result: ClpP mod, DRD3 agonist, D3 antag, IL-1B inflam inh)
CC(Sc1nnnn1-c1ccc(O)cc1)C(=O)NC1CCCCC1C (configuration not stated)	none
CCC1(C2CCN(C(=O)c3ccc4ccccc4c3)CC2)NC(=O)N(CCc2scnc2C)C1=O (configuration not stated)	none (no result: ClpP mod, DRD3 agonist, D3 antag, IL-1B inflam inh)
Cc1cc(NS(=O)(=O)c2ccc(NC(=O)/C=C/c3cccc(Cl)c3)cc2)no1	none
COc1ccccc1N1CCN(CC(=O)Nc2cc(C)nn2-c2nc(C)cc(C)n2)CC1	TDP1 cell noCPT 3.3µM, TDP1 cell CPT 4.1µM
CC1CCCCN1C(=O)c1ccc(OC2CCN(S(=O)(=O)N(C)C)CC2)cc1 (configuration not stated)	TDP1 cell noCPT 10µM, TDP1 cell CPT inconclusive (no result: ClpP mod)
Cc1ccc(-c2csc(C(O)(c3ccccc3)C(F)(F)F)n2)cc1C (configuration not stated)	TDP1 cell noCPT 16.4µM, TDP1 cell CPT inconclusive
CC(NC(=O)CCNC(=O)c1ccc(Br)cc1)c1ccc(-n2ccnc2)cc1 (configuration not stated)	TDP1 cell noCPT inconclusive, TDP1 cell CPT inconclusive
Cc1ccc(S(=O)(=O)c2nnn(CC(=O)Nc3ccccc3C)c2N)cc1C	TDP1 cell noCPT 15µM, TDP1 cell CPT inconclusive (no result: D3 antag, IL-1B inflam inh)
COC1=C(OC)C(=O)C(C/C=C(\C)CC/C=C(\C)CC/C=C(\C)CC/C=C(\C)CC/C=C(\C)CC/C=C(\C)CC/C=C(\C)CC/C=C(\C)CC/C=C(\C)CCC=C(C)C)=C(C)C1=O	none (no result: ClpP mod, D3 antag, IL-1B inflam inh)
COc1ccc(-c2oc3ncnc(N)c3c2-c2ccccc2)cc1	ClpP mod 35µM, TDP1 cell noCPT inconclusive
COc1ccc2oc(=Nc3cc(F)ccc3F)c(C(N)=O)cc2c1	TDP1 cell noCPT 4.61µM, TDP1 cell CPT 4.11µM (no result: ClpP mod)
NS(=O)(=O)c1ccc(N2N=C(c3ccccc3)CC2c2cccc(Br)c2)cc1 (configuration not stated)	DRD3 agonist 47.4, IL-1B inflam inh -57.3
CC(C)(C)c1csc(N/N=C/c2ccc(O)cc2)n1	TDP1 cell noCPT inconclusive, IL-1B inflam inh inconclusive, TDP1 cell CPT inconclusive
CCc1ccc(CN(C)C(=O)C2=CC=CN3CCS(=O)(=O)N=C23)cc1	none (no result: ClpP mod)
COc1ccc(C(=O)OCC(=O)c2c[nH]c3ccccc23)c(OC)c1	TDP1 cell noCPT inconclusive, TDP1 cell CPT inconclusive
COCCCN1CCc2nc(SCC(=O)Nc3ccc(C)c(Cl)c3)[nH]c(=O)c2C1	TDP1 cell noCPT inconclusive, TDP1 cell CPT inconclusive (no result: D3 antag, IL-1B inflam inh)
Cc1nc(C(C)NC(=O)CCc2nnc(CCCc3ccccc3)o2)c(C)s1 (configuration not stated)	none (no result: ClpP mod)
CC(=O)N1CCCC1c1nc2ccccc2n1Cc1cccc(C)c1 (configuration not stated)	TDP1 cell noCPT inconclusive (no result: D3 antag, IL-1B inflam inh)
Cc1cc(C[n+]2ccsc2N)c2ncccc2c1	TDP1 cell noCPT inconclusive, TDP1 cell CPT inconclusive
CC1CCN(CCCNC(=O)CN2C(=O)CSc3ccc(S(=O)(=O)N4CCC(C)CC4)cc32)CC1	TDP1 cell noCPT 15µM, IL-1B inflam inh inconclusive, TDP1 cell CPT inconclusive
S=c1nc2[nH]c3ccccc3c2n[nH]1	TDP1 cell noCPT inconclusive (no result: ClpP mod)
Cc1ccc2c(c1C)-c1c(ccc(C)c1C)C(=O)C2=O	D3 antag inconclusive, TDP1 cell noCPT 1µM, IL-1B inflam inh -85, TDP1 cell CPT 0.92µM
NC(=O)CSc1nnc(NC(=O)C23CC4CC(CC(C4)C2)C3)s1	DRD3 agonist 40
CCc1nc2ccc(Cc3ccc4nc(CC)[nH]c4c3)cc2[nH]1	TDP1 cell noCPT 23µM, TDP1 cell CPT 13µM
CSc1ncccc1C(=O)N1CCN(S(=O)(=O)c2ccccc2)CC1	none
Cc1ccc2c(C)[nH]c(=O)cc2c1	TDP1 cell noCPT 7.3µM, TDP1 cell CPT 7.3µM
CN1C[C@@H]2[C@@H]3C(=O)N(Cc4ccccc4)C(=O)[C@@H]3[C@](C)(C1=O)N2C(=O)c1ccc(Br)cc1	none

Screening data (PubChem)
